We go through eleven compounds from PubChem BioAssay (EPA / NIEHS).

Experiment [1] addresses Steroid hormone receptor ERR1 (Homo sapiens) (UniProt P11474). Put plainly: ATG_ERRa_TRANS: Attagene TRANS-FACTORIAL HepG2 Assay for human Estrogen-Related Receptor alpha (ERRa) (AID 2282971). Conditions: HepG2 Attagene TRANS reporter, ERRa transactivation. In outline:
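Reporter transcript induction was quantified by RT-PCR and capillary electrophoresis of FAM-labelled, HpaI-cut products after 24 h treatment of HepG2 cells carrying transiently transfected GAL4-UAS reporter units and an exogenous ERRa-Gal4 fusion; activity scored as increase over DMSO.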

For experiment [2], the target named is X-box-binding protein 1 (Homo sapiens) (UniProt P17861). The experiment can be described thus: ATG_Xbp1_CIS: Attagene CIS-FACTORIAL HepG2 Assay for human X-box Binding Protein 1 (XBP1) (AID 2282972; active means hit-call score of the fitted dose curve at least 0.9, where 1 is the maximum; inactive means score below 0.9). Conditions: HepG2 XBP1 cis-element reporter, Attagene multiplex; actives raise or lower the signal. In outline:
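Multiplexed cis-reporter readout in transfected HepG2 liver cells. Exposure lasted 24 hours. Activity in either direction was fitted against DMSO as negative control and baseline.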

A short description of experiment [3]: ATG_M_19_TRANS: Attagene TRANS-FACTORIAL HepG2 Assay for M19 Transcription Factor (Internal Marker) (AID 2282974). Conditions: HepG2 Attagene TRANS-FACTORIAL M19 internal marker reporter. In outline:
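Background-control readout: after 24 h chemical exposure of transfected HepG2 carrying GAL4-driven reporter units, RNA was reverse-transcribed, amplified, fluorescently labeled and sized by capillary electrophoresis; gain-of-signal fit against DMSO.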

Experiment [4] can be described thus: ATG_GAL4_TRANS: Attagene TRANS-FACTORIAL HepG2 Assay for GAL4 (Internal Marker) (AID 2282976). Conditions: HepG2 Attagene TRANS GAL4 internal marker reporter. In outline:
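First, HepG2 cells were transfected with reporter units under GAL4-UAS control. Next, they were treated with chemical for 24 h. Finally, RNA was reverse-transcribed, PCR-amplified, FAM-labelled and resolved by capillary electrophoresis, with induction scored against DMSO.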

Experiment [5] deals with Estrogen-related receptor gamma (Homo sapiens) (UniProt P62508). Put plainly: ATG_ERRg_TRANS: Attagene TRANS-FACTORIAL HepG2 Assay for human Estrogen-Related Receptor gamma (ERRg) (AID 2282977).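 Further: hits increase reporter signal over DMSO so potencies reflect activators.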 Conditions: HepG2 Attagene TRANS reporter, ERRg transactivation. In outline: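 Readout: fluorescent reporter-mRNA fragments resolved by capillary electrophoresis after RT-PCR and HpaI cut. Cells: transiently transfected HepG2 carrying GAL4-UAS reporters driven by exogenous NR-Gal4 chimeras, dosed 24 h. Activity fitted upward relative to DMSO baseline.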

Experiment [6] is described as follows: ATG_M_32_TRANS: Attagene TRANS-FACTORIAL HepG2 Assay for M32 Transcription Factor (Internal Marker) (AID 2282984).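 Further: transcript level of a background control reporter unit measured by RT-PCR and capillary electrophoresis.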 Conditions: HepG2 Attagene TRANS M32 internal marker reporter. In outline: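 Fluorescence-detected mRNA induction, HepG2 liver cells, 24 h after dosing. Multiple GAL4-UAS reporter units introduced by transient transfection; background-control endpoint analysed for gain of signal against DMSO.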

For experiment [7], the target named is Nuclear receptor subfamily 4 group A member 2 (Homo sapiens) (UniProt P43354). The experiment can be described thus: ATG_NURR1_TRANS: Attagene TRANS-FACTORIAL HepG2 Assay for human Nuclear Receptor Related Protein 1 (NURR1) (AID 2282985). Conditions: HepG2 Attagene TRANS reporter, mRNA readout. In outline:
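Chimeric NR-Gal4 proteins were expressed in human HepG2 cells bearing GAL4-UAS reporter units, and induced reporter mRNA was quantified 24 h post-dosing by RT-PCR and capillary electrophoresis.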

Experiment [8] addresses Transcriptional activator Myb (Homo sapiens) (UniProt P10242). Put plainly: ATG_Myb_CIS: Attagene CIS-FACTORIAL HepG2 Assay for human Myeloblastosis (Myb) Proto-Oncogene Transcription Factor (AID 2282986; active means hit-call score of the fitted dose curve at least 0.9, where 1 is the maximum; inactive means score below 0.9). Conditions: HepG2 Attagene CIS-FACTORIAL Myb reporter transcription; actives raise or lower the signal. In outline:
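Reporter mRNA is quantified by RT-PCR and capillary electrophoresis 24 h after dosing HepG2 cells transfected with cis-regulated reporter units, which track endogenous transcription factor activity. Gain and loss of signal are fitted versus DMSO baseline.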

The target of experiment [9] is Nuclear respiratory factor 1 (Homo sapiens) (UniProt Q16656). Put plainly: ATG_NRF1_CIS: Attagene CIS-FACTORIAL HepG2 Assay for human Nuclear Respiratory Factor 1 (NRF1) Orphan Gene (AID 2282987; active means hit-call score of the fitted dose curve at least 0.9, where 1 is the maximum; inactive means score below 0.9). Conditions: HepG2 NRF1 cis-element reporter, Attagene multiplex; actives raise or lower the signal. In outline: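 Endogenous NRF1-driven reporter transcription in transfected HepG2 cells after 24 h treatment. Readout: RT-PCR products, 6-FAM labelled and resolved by capillary electrophoresis; changes fitted both directions relative to DMSO.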

Experiment [10] in a line: ATG_NFI_CIS: Attagene CIS-FACTORIAL HepG2 Assay for human Nuclear Factor I (NFI) (AID 2282989; active means hit-call score of the fitted dose curve at least 0.9, where 1 is the maximum; inactive means score below 0.9). Conditions: HepG2 cis-regulatory reporter, NFI response element transcription; actives raise or lower the signal. In outline: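 Cells: human liver HepG2, transiently transfected with promoter-regulated reporter transcription units. Exposure 24 h. Detection: fluorescent RT-PCR products separated by capillary electrophoresis, normalised to DMSO negative control.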

The target in experiment [11] is Myc proto-oncogene protein (Homo sapiens) (UniProt P01106). Put plainly: ATG_Myc_CIS: Attagene CIS-FACTORIAL HepG2 Assay for human Myelocytomatosis (Myc) Proto-Oncogene Transcription Factor (AID 2282990; active means hit-call score of the fitted dose curve at least 0.9, where 1 is the maximum; inactive means score below 0.9). Conditions: HepG2, Attagene cis-reporter transcription factor activity; actives raise or lower the signal. In outline: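 HepG2 cells transiently transfected with multiple cis-promoter-driven reporter transcription units, so endogenous TF activity is read. After 24 h compound exposure, reporter mRNA was quantified by RT-PCR, 6-FAM labelling, HpaI digestion and capillary electrophoresis; bidirectional fit versus DMSO.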

Experiment [12] concerns the target Estrogen receptor (Homo sapiens) (UniProt P03372). The experiment can be described thus: ATG_ERa_TRANS: Attagene TRANS-FACTORIAL HepG2 Assay for human Estrogen Receptor alpha (ERa) (AID 2282970). Conditions: HepG2 Attagene TRANS ERa GAL4 reporter, mRNA. In outline: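 Liver-derived HepG2 cells expressing chimeric nuclear receptor-Gal4 proteins from transient transfection were exposed for 24 hours. Gain of reporter mRNA signal versus DMSO, read by capillary electrophoresis of FAM-labelled PCR products, was recorded.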

For experiment [13], the target named is Glucocorticoid receptor (Homo sapiens) (UniProt P04150). Put plainly: ATG_GR_TRANS: Attagene TRANS-FACTORIAL HepG2 Assay for human Glucocorticoid Receptor (GR) (AID 2282978).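 Further: activators score as hits since higher reporter transcript over DMSO is fitted.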 Conditions: HepG2 Attagene TRANS GR reporter, mRNA transcription. In outline: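 Readout is reporter transcript from a chimeric GR-Gal4 acting on GAL4-UAS in transfected human HepG2 liver cells after 24 h exposure, quantified by RT-PCR and capillary electrophoresis. Activation fitted upward against DMSO.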

Experiment [14] deals with Oxysterols receptor LXR-alpha (Homo sapiens) (UniProt Q13133). The experiment can be described thus: ATG_LXRa_TRANS: Attagene TRANS-FACTORIAL HepG2 Assay for human Liver X Receptor alpha (LXRa) (AID 2282980). Conditions: HepG2 Attagene TRANS reporter, LXRa transactivation. In outline:
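Transfect HepG2 with GAL4-UAS multiplex reporter constructs (TRANS format, chimeric receptor-GAL4); treat 24 h; extract RNA, reverse-transcribe, PCR-amplify, FAM-label, HpaI-digest; resolve fragments by capillary electrophoresis. Upward response vs DMSO.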

Experiment [15] addresses Oxysterols receptor LXR-beta (Homo sapiens) (UniProt P55055). Put plainly: ATG_LXRb_TRANS: Attagene TRANS-FACTORIAL HepG2 Assay for human Liver X Receptor beta (LXRb) (AID 2282981). Conditions: HepG2 Attagene TRANS GAL4-LXRb reporter, mRNA. In outline: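 Liver-derived HepG2 cells transfected with Gal4-responsive reporters were dosed for 24 h. Activation was scored as rise in reporter mRNA, by RT-PCR and capillary electrophoresis, above DMSO baseline.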

For experiment [16], the target named is Hepatocyte nuclear factor 4-alpha (Homo sapiens) (UniProt P41235). The experiment can be described thus: ATG_HNF4a_TRANS: Attagene TRANS-FACTORIAL HepG2 Assay for human Hepatocyte Nuclear Factor 4 alpha (HNF4a) (AID 2282982). Conditions: HepG2 HNF4a transactivation reporter, mRNA readout. In outline:
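Using HepG2 liver cells transfected with GAL4-UAS reporter units, chemical-induced mRNA increases were assessed after 24 hours. Fluorescent RT-PCR fragments were separated by capillary electrophoresis and compared with DMSO negative controls.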

Experiment [17] has as its target Bile acid receptor (Homo sapiens) (UniProt Q96RI1). The experiment can be described thus: ATG_FXR_TRANS: Attagene TRANS-FACTORIAL HepG2 Assay for Farnesoid X Receptor (FXR) (AID 2282979).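 Further: hits raise reporter mRNA above DMSO so AC50 marks FXR activation.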 Conditions: HepG2 Attagene TRANS FXR-GAL4 reporter transcription. In outline:
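Transient transfection of HepG2 with multiplexed GAL4-UAS reporter units; exogenous FXR-GAL4 chimera. Dose 24 h → TriZol RNA → oligo(dT) RT → PCR, 6-FAM primer extension, HpaI cut → CE. Gain vs DMSO.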

A short description of experiment [18]: ATG_M_06_TRANS: Attagene TRANS-FACTORIAL HepG2 Assay for M06 Transcription Factor (Internal Marker) (AID 2282983).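 Further: reporter transcript level by RT-PCR then capillary electrophoresis fluorescence.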 Conditions: HepG2 Attagene TRANS M06 internal marker reporter. In outline: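 Background control endpoint: reporter mRNA from transiently transfected HepG2 after 24 h dosing, detected by RT-PCR with capillary electrophoresis fluorescence. Analysed for gain versus DMSO.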

The target in experiment [19] is Androgen receptor (Homo sapiens) (UniProt P10275). The experiment can be described thus: ATG_AR_TRANS: Attagene TRANS-FACTORIAL HepG2 Assay for human Androgen Receptor (AR) (AID 2282973). Conditions: HepG2 Attagene TRANS-FACTORIAL AR reporter transcription. In outline:
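Steps: transfect HepG2 with multiple GAL4-UAS reporter transcription units (TRANS format, exogenous NR-Gal4 protein); dose 24 h; isolate RNA, reverse-transcribe, PCR-amplify, FAM-label, HpaI-digest; resolve by capillary electrophoresis. Positive direction vs DMSO.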

Records with an inconclusive call do not appear. The source made the active and inactive calls. How the source made its calls, unless noted: active means hit-call score of the fitted dose curve at least 0.9, where 1 is the maximum; inconclusive means response in the unintended direction; inactive means score below 0.9.

Sequence of Nuclear respiratory factor 1 (Homo sapiens) (Q16656 whole entry, looked up): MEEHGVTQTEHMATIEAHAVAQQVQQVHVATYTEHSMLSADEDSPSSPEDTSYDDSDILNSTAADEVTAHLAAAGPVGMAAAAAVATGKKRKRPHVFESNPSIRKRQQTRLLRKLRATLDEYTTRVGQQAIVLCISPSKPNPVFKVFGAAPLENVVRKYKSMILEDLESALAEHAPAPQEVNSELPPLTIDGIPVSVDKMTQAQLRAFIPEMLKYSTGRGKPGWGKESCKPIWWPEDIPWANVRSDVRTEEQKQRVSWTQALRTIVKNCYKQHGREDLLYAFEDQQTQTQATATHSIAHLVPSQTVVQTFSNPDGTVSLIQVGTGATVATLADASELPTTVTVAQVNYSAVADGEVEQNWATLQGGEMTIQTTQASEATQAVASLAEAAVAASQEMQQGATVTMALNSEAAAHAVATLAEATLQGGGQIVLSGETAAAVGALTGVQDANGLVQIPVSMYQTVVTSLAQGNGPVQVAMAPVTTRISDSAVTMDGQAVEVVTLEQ
Sequence of Bile acid receptor (Homo sapiens) (Q96RI1 whole entry, looked up, the tested form may be a part): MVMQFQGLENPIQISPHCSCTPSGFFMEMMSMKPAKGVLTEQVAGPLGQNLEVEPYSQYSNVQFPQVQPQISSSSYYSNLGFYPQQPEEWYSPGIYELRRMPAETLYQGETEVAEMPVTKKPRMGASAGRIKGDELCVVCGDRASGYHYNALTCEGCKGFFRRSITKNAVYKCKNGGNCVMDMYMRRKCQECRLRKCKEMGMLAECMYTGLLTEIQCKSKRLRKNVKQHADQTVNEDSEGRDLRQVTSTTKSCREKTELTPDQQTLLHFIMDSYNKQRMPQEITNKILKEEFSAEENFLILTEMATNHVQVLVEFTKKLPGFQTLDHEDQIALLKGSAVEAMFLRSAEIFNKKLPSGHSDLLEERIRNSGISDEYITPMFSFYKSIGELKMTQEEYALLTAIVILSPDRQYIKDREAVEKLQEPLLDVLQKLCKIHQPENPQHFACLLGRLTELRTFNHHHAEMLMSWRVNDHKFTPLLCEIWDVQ
Sequence of Hepatocyte nuclear factor 4-alpha (Homo sapiens) (P41235 whole entry, looked up, the tested form may be a part): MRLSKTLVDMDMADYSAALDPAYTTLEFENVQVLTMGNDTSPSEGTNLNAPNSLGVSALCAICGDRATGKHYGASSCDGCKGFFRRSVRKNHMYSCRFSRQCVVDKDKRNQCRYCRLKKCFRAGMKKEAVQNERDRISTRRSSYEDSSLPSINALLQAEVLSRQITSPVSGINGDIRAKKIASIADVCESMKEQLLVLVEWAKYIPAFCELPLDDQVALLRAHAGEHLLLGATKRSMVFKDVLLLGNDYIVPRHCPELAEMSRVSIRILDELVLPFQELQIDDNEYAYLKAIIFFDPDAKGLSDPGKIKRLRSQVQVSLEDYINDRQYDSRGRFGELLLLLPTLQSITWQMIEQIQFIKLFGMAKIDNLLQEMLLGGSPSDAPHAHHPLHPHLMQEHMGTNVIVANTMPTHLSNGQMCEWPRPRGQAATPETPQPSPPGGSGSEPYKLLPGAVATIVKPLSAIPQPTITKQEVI
Sequence of Glucocorticoid receptor (Homo sapiens) (P04150 whole entry, looked up, the tested form may be a part): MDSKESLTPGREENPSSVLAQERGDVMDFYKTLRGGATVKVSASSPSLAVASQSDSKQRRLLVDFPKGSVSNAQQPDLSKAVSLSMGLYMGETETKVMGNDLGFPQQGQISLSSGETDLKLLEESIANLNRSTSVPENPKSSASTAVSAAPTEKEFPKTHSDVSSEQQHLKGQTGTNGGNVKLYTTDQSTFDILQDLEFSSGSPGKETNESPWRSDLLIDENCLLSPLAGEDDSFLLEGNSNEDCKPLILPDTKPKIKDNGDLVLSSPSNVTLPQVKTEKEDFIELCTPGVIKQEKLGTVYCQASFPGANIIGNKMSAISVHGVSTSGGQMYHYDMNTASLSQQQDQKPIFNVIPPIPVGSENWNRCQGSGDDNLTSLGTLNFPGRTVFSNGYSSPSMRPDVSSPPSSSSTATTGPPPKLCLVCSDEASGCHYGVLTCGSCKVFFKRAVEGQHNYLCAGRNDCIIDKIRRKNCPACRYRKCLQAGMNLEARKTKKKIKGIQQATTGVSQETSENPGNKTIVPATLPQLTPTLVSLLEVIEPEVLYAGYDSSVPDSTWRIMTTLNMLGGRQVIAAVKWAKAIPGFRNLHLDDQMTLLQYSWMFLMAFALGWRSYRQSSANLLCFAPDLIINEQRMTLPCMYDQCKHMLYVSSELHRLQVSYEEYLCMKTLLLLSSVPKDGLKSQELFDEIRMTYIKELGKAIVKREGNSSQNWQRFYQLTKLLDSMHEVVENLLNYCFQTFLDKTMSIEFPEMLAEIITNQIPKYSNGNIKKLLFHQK
Sequence of Myc proto-oncogene protein (Homo sapiens) (P01106 whole entry, looked up): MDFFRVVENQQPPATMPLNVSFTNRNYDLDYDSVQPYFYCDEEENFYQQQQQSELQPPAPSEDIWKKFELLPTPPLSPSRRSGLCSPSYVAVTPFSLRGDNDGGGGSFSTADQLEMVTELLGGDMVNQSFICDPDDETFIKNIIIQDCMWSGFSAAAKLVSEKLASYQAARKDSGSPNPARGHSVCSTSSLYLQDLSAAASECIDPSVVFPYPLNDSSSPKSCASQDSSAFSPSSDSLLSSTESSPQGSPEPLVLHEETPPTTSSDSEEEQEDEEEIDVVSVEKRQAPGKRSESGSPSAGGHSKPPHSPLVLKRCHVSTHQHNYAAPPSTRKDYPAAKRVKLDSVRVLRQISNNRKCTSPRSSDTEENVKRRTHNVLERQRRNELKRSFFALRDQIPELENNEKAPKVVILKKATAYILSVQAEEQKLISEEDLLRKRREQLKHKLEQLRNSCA
Sequence of Estrogen-related receptor gamma (Homo sapiens) (P62508 whole entry, looked up, the tested form may be a part): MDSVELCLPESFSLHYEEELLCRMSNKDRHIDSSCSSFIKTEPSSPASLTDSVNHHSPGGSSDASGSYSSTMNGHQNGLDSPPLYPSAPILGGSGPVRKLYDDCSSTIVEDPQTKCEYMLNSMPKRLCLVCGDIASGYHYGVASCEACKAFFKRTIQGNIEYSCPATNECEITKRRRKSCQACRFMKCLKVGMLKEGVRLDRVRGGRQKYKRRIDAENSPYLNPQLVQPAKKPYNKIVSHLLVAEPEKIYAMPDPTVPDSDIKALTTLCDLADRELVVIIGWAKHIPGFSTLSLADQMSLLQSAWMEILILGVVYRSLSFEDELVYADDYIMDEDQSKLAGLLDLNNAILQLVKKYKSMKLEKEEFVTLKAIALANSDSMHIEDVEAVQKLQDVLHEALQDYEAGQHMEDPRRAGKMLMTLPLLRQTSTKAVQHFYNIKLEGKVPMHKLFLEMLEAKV
Sequence of Transcriptional activator Myb (Homo sapiens) (P10242 whole entry, looked up): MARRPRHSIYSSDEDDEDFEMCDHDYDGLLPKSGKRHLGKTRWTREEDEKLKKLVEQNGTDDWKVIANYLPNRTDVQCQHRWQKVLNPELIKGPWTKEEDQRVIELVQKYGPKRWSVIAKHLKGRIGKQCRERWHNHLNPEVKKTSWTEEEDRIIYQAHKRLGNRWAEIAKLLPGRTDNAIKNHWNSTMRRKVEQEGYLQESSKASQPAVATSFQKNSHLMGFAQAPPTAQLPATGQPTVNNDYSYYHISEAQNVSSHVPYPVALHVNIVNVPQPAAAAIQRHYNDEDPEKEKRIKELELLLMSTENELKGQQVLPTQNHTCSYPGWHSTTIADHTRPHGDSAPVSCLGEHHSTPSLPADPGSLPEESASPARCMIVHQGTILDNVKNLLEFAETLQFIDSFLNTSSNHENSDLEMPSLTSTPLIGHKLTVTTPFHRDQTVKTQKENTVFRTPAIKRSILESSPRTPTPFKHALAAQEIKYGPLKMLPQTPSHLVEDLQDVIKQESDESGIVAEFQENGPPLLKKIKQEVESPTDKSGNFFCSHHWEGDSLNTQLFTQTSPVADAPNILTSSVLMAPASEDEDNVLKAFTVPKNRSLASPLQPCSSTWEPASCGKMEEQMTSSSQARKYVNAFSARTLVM
Sequence of Oxysterols receptor LXR-alpha (Homo sapiens) (Q13133 whole entry, looked up, the tested form may be a part): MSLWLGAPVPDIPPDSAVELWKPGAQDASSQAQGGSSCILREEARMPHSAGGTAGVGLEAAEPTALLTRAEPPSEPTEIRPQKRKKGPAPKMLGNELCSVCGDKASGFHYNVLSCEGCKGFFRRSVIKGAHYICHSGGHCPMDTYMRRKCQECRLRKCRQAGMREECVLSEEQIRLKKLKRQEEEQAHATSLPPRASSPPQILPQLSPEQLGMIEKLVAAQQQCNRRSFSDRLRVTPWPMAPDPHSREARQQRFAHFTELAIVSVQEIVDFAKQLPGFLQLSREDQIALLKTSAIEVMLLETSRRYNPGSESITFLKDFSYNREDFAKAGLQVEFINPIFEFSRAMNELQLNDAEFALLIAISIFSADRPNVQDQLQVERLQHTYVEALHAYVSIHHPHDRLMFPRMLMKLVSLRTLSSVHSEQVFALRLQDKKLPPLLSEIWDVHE
Sequence of Estrogen receptor (Homo sapiens) (P03372 whole entry, looked up, the tested form may be a part): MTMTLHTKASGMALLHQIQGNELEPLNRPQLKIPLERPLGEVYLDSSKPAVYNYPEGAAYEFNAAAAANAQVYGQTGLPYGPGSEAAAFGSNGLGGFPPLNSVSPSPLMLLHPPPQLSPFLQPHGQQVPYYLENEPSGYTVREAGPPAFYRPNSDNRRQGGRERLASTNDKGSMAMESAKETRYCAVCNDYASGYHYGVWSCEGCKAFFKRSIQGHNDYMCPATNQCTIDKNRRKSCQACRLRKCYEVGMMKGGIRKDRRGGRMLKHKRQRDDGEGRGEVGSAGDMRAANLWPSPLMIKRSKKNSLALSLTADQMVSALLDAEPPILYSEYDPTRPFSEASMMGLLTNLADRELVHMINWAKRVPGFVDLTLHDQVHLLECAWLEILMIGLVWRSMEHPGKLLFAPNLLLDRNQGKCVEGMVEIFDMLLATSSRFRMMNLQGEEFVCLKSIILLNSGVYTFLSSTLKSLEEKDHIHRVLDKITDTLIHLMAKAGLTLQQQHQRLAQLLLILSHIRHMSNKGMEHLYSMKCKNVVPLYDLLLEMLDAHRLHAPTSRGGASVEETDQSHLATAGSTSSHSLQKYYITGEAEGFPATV

In the case of `O=c1nc(O)n(Cl)c(=O)n1Cl`, the call in experiment [1], in [2], in experiment [3], in [4], in experiment [5] and in experiment [6] was inactive. The outcome in [7], in experiment [8], in experiment [9], in experiment [10] and in experiment [11] was inactive.
In general, AC50 refers to the concentration at which the activity in the assay is half-maximal. For `Oc1ccc(Cc2ccc(O)cc2)cc1`, in [12], the half-maximal activity concentration (AC50) was 842 nM (active). Further, the result in experiment [2], in experiment [13], in experiment [14], in experiment [15], in experiment [16] and in experiment [6] was inactive. Besides, the result in experiment [8], in experiment [9], in [10] and in experiment [11] was inactive.
On to `O=c1[nH]c(=O)n(Cl)c(=O)n1Cl`, for which the result in experiment [1], in experiment [2], in [3], in experiment [4], in experiment [5] and in experiment [13] was inactive. In addition, the call in experiment [14], in experiment [15], in experiment [6], in experiment [8], in [9] and in experiment [10] was inactive. In addition, in experiment [11], the result was inactive.
On to `CCOC(=O)OC1=C(c2cc(C)ccc2C)C(=O)NC12CCC(OC)CC2` (stereo not given), for which the compound was classed as inactive in experiment [12], in experiment [2], in experiment [17], in experiment [14], in experiment [15] and in [16]. Also, the compound was classed as inactive in experiment [6], in experiment [7], in experiment [8], in experiment [9], in experiment [10] and in experiment [11].
Consider `N#Cc1ccccc1Cl`, for which the result in experiment [1], in [2], in [17], in experiment [15], in [18] and in experiment [8] was inactive. Moreover, the outcome in [10] and in experiment [11] was inactive.
`CCC[N+](CCC)(CCC)CCC`: the result in [1], in experiment [2], in experiment [3], in [4], in experiment [18] and in experiment [6] was inactive. For the same compound, the outcome in [8], in experiment [10] and in experiment [11] was inactive.
For `O=S(=O)(F)C(F)(F)C(F)(F)C(F)(F)C(F)(F)F`, the outcome in experiment [2], in experiment [19], in experiment [4], in [5], in experiment [17] and in [14] was inactive. In addition, the compound was classed as inactive in experiment [18], in experiment [6], in [8], in experiment [9], in experiment [10] and in experiment [11].
Turning to `C=CC(F)(C(F)(F)F)C(F)(F)C(F)(F)F` (stereo not given), the outcome in [1], in [2], in experiment [17], in experiment [14], in experiment [18] and in [8] was inactive. In addition, the result in [9], in experiment [10] and in experiment [11] was inactive.
`COc1ccccc1N`: the call in [1], in experiment [2], in experiment [3], in experiment [4], in experiment [5] and in experiment [14] was inactive. Moreover, the outcome in [16], in experiment [18], in experiment [6], in experiment [7], in experiment [8] and in experiment [9] was inactive. For the same compound, the compound was classed as inactive in [10] and in experiment [11].
As for `OCCCCO`, the outcome in [2], in [3], in [4], in experiment [5], in [14] and in experiment [18] was inactive. For the same compound, the result in experiment [7], in experiment [8], in experiment [9], in [10] and in [11] was inactive.
As to `O=C(NC(=O)c1c(F)cccc1F)Nc1cc(Cl)c(OC(F)(F)C(F)C(F)(F)F)cc1Cl` (stereo not given), the compound was classed as inactive in experiment [12], in [2], in experiment [14], in [16], in experiment [18] and in [6]. Moreover, the call in experiment [8], in [9], in experiment [10] and in [11] was inactive.
